Results filed as inconclusive are left out. Activity calls are given as the source filed them. The call rests on the fitted dose curve; in most records, active means well fitted cell-killing curve with a large enough effect; inconclusive means small, poorly fitted or top-dose-only effect, or effect the other way; inactive means no such curve, though single readings can be large or run the other way.
What was measured:
[1] = Quantitative High-Throughput drug screen in 47 multiple myeloma cell lines against the NCATS MIPE library collection: INA6_PLB cell viability assay (AID 1918965; further: nearly all actives have a fitted effect of over 55% in size)
Outline: (§1)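 We plated 500 myeloma cells per well, pinned in MIPE 4.0 compounds, and incubated for 48 hours at 37C. ATP was then quantified with CellTiter-Glo, with DMSO and media-only wells defining 100% and 0%.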

[2] = Quantitative High-Throughput drug screen in 47 multiple myeloma cell lines against the NCATS MIPE library collection: H1112_PLB cell viability assay (AID 1918967; further: nearly all actives have a fitted effect of over 30% in size)
Outline: (§2)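 Myeloma cell lines, 500 cells per well, exposed to MIPE 4.0 library compounds for 48 h at 37C, 5% CO2. Viability from ATP by CellTiter-Glo luminescence; normalised to DMSO (100%) and media-only (0%) wells.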

[3] = Quantitative High-Throughput drug screen in 47 multiple myeloma cell lines against the NCATS MIPE library collection: KMS27_JCRB cell viability assay (AID 1918970); further: nearly all actives have a fitted effect of over 30% in size
Outline: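 KMS27_JCRB myeloma cells, 500 per well, exposed 48 h at 37 C, 5% CO2 to MIPE 4.0 compounds. Viability from ATP by CellTiter-Glo luminescence, normalized to DMSO (100%) and medium-only (0%) wells.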

[4] = Quantitative High-Throughput drug screen in 47 multiple myeloma cell lines against the NCATS MIPE library collection: KMS12BM_JCRB cell viability assay (AID 1918971); further: nearly all actives have a fitted effect of over 35% in size
Outline: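 Steps: seed 500 cells per well; pin-transfer MIPE 4.0 library; incubate 48 h at 37C, 5% CO2, humidified; add CellTiter-Glo, 5 min room temperature; read luminescence.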

[5] = Quantitative High-Throughput drug screen in 47 multiple myeloma cell lines against the NCATS MIPE library collection: JJN3_DSMZ cell viability assay (AID 1918966; further: nearly all actives have a fitted effect of over 50% in size)
Outline: as §2

[6] = Quantitative High-Throughput drug screen in 47 multiple myeloma cell lines against the NCATS MIPE library collection: Karpas25_ECACC cell viability assay (AID 1918968; further: nearly all actives have a fitted effect of over 35% in size)
Outline: as §2

[7] = Quantitative High-Throughput drug screen in 47 multiple myeloma cell lines against the NCATS MIPE library collection: KMS12PE_JCRB cell viability assay (AID 1918972); further: nearly all actives have a fitted effect of over 30% in size
Outline: as §1

[8] = Quantitative High-Throughput drug screen in 47 multiple myeloma cell lines against the NCATS MIPE library collection: KMS21BM_JCRB cell viability assay (AID 1918974); conditions: ATP luminescence, 48 h; viability: at 45.8 µM (top of the series) unless noted
Outline: as §2

[9] = Quantitative High-Throughput drug screen in 47 multiple myeloma cell lines against the NCATS MIPE library collection: KMS20_JCRB cell viability assay (AID 1918973); further: nearly all actives have a fitted effect of over 45% in size
Outline: as §2
Potency means the concentration at half of the fitted maximal effect.

Structure (SMILES): NC(N)=NC(=O)c1nc(Cl)c(N)nc1N
- Potency [1]: 5.26 µM (active)
- Potency [2]: 8.33 µM (active)
- Potency [3]: 14.8 µM (active)
- Potency [4]: inactive

Structure (SMILES): NNCCc1ccccc1
- Potency [5]: 18.7 µM (active)
- Potency [2]: 0.059 µM (active)
- Potency [6]: 8.33 µM (active)
- Potency [4]: 14.8 µM (active)
- Potency [7]: 14.8 µM (active)
- Potency [8]: 13.2 µM (active)

Structure (SMILES): Nc1ccc(S(=O)(=O)Nc2ccnn2-c2ccccc2)cc1
- Potency [5]: inactive
- Potency [2]: inactive
- Potency [6]: inactive
- Potency [4]: inactive
- Potency [7]: inactive
- Potency [8]: inactive

Structure (SMILES): CCN(CC)CCCC(C)Nc1nc(C)cc(Nc2ccc3nc(C)cc(N)c3c2)n1 (stereo unspecified)
- Potency [1]: 10.5 µM (active)
- Potency [2]: inactive
- Potency [3]: 10.5 µM (active)

Structure (SMILES): O=C1[C@H](Cc2ccc(O)cc2)N2C(=O)CCN(C(=O)NCc3ccccc3)[C@H]2CN1Cc1cccc2ccccc12
- Potency [5]: 7.43 µM (active)
- Potency [6]: 14.8 µM (active)
- Potency [4]: 4.18 µM (active)
- Potency [7]: inactive

Structure (SMILES): CC[C@@H](C)[C@H](NC(=O)[C@H](CC1CCCCC1)NC(=O)c1ccno1)C(=O)N1CCC2(CCc3ccccc32)CC1
- Potency [1]: inactive
- Potency [3]: inactive
- Potency [4]: 9.35 µM (active)
- Potency [7]: inactive

Structure (SMILES): Nc1cccc(S(=O)(=O)N2CCCN(S(=O)(=O)c3ccc4c(c3)OCCO4)CC2)c1
- Potency [1]: inactive
- Potency [7]: inactive

Structure (SMILES): COc1ccc(CC2=NN3C([C@@H](CCc4ccccc4)[C@@H](C)O)=NC(C)C3C(=O)N2)cc1OC (stereo partly specified)
- Potency [5]: inactive
- Potency [2]: inactive
- Potency [6]: inactive
- Potency [4]: inactive
- Potency [7]: inactive

Structure (SMILES): Cn1cnc2c(F)c(Nc3ccc(Br)cc3Cl)c(C(=O)NOCCO)cc21
- Potency [1]: 0.526 µM (active)
- Potency [2]: 0.662 µM (active)
- Potency [6]: 16.6 µM (active)
- Potency [7]: 3.32 µM (active)
- Potency [9]: 0.0935 µM (active)
- Potency [8]: 0.105 µM (active)

Structure (SMILES): O=C(Nc1ccc(F)c(C(F)(F)F)c1)Nc1nnc(-c2ccncc2)s1
- Potency [1]: 2.35 µM (active)
- Potency [3]: inactive
- Potency [8]: inactive

Structure (SMILES): CC(C)(Sc1ccc(CCN(CCCCC2CCCCC2)C(=O)NC2CCCCC2)cc1)C(=O)O
- Potency [5]: 18.7 µM (active)
- Potency [2]: inactive
- Potency [6]: inactive
- Potency [3]: inactive

Structure (SMILES): NC(=O)c1ccc(-c2nc(-c3ccc4c(c3)OCO4)c(-c3ccccn3)[nH]2)cc1
- Potency [5]: 0.0042 µM (active)
- Potency [2]: inactive
- Potency [7]: inactive

Structure (SMILES): C#Cc1cccc(Nc2ncnc3cc(OCCOC)c(OCCOC)cc23)c1
- Potency [1]: 18.7 µM (active)
- Potency [3]: 5.26 µM (active)
- Potency [4]: 20.9 µM (active)
- Potency [7]: 2.09 µM (active)

Structure (SMILES): Cc1cc([C@@H](C)Nc2ccccc2C(=O)O)c2nc(N3CCOCC3)cc(=O)n2c1
- Potency [1]: 13.6 µM (active)
- Potency [6]: 3.03 µM (active)
- Potency [3]: 10.8 µM (active)
- viability [8]: 15.1% [at 92.2 µM] (active)

Structure (SMILES): O=C(O)CCc1ccc(NCc2cccc(Oc3ccccc3)c2)cc1
- Potency [1]: inactive
- Potency [2]: inactive
- Potency [3]: inactive
- Potency [4]: inactive
- Potency [7]: inactive

Structure (SMILES): Nc1ncnc2nc(-c3ccc(N4CCOCC4)nc3)cc(-c3cccc(Br)c3)c12
- Potency [1]: 18.7 µM (active)
- Potency [7]: inactive

Structure (SMILES): Cc1cc(SCc2sc(-c3ccc(C(F)(F)F)cc3)nc2C)ccc1OCC(=O)O
- Potency [1]: 18.7 µM (active)
- Potency [2]: inactive
- Potency [3]: inactive

Structure (SMILES): Cc1[nH]c(=O)c(C#N)cc1-c1ccncc1
- Potency [1]: 14.8 µM (active)
- Potency [6]: 9.35 µM (active)
- Potency [3]: 1.32 µM (active)
- Potency [4]: inactive

Structure (SMILES): Fc1ccc(Cl)cc1-c1nc(Nc2ccncc2)c2nccnc2n1
- Potency [1]: 16.6 µM (active)
- Potency [2]: inactive
- Potency [3]: inactive
- Potency [7]: 0.469 µM (active)

Structure (SMILES): O=C(C1CC1)N1CC[C@@H](Cn2c(-c3ccc(-c4ccc5occc5c4)cc3)nc3cnccc32)C1
- Potency [1]: 20.9 µM (active)
- Potency [2]: inactive
- Potency [7]: 29.6 µM (active)

Structure (SMILES): Cc1ccc(N(CC2=NCCN2)c2cccc(O)c2)cc1
- Potency [1]: 13.2 µM (active)
- Potency [2]: 26.4 µM (active)
- Potency [6]: 4.69 µM (active)
- Potency [9]: inactive

Structure (SMILES): CC1(C)SCCN(S(=O)(=O)c2ccc(OCC#CCO)cc2)[C@@H]1C(=O)NO
- Potency [5]: inactive
- Potency [2]: inactive
- Potency [3]: inactive

Structure (SMILES): Cc1c(C)c2c(c(C)c1O)CCC(C)(COc1ccc(CC3SC(=O)NC3=O)cc1)O2 (stereo unspecified)
- Potency [5]: inactive
- Potency [2]: inactive
- Potency [4]: inactive

Structure (SMILES): CCOc1cc(N2CCC(O)CC2)ccc1Nc1ncc2c(n1)N(C)c1ccccc1C(=O)N2C
- Potency [1]: 2.64 µM (active)
- Potency [6]: 9.35 µM (active)
- Potency [3]: 0.187 µM (active)
- Potency [4]: 11.8 µM (active)
- Potency [7]: 1.05 µM (active)
- Potency [8]: 0.526 µM (active)

Structure (SMILES): Cc1cn[nH]c1
- Potency [5]: 1.48 µM (active)
- Potency [2]: 6.62 µM (active)
- Potency [6]: 0.59 µM (active)
- Potency [3]: 0.264 µM (active)
- Potency [4]: 0.0132 µM (active)
- Potency [7]: 0.296 µM (active)
- Potency [9]: 0.332 µM (active)

Structure (SMILES): CN[C@@H](C)C(=O)N[C@H]1CCCC[C@H]2CC[C@@H](C(=O)N[C@@H](c3ccccc3)c3cn(CCCCc4ccc(CCCCn5cc([C@@H](NC(=O)[C@@H]6CC[C@@H]7CCCC[C@H](NC(=O)[C@H](C)NC)C(=O)N76)c6ccccc6)nn5)cc4)nn3)N2C1=O
- Potency [1]: 8.33 µM (active)
- Potency [3]: 18.7 µM (active)
- Potency [4]: inactive
- Potency [7]: 4.69 µM (active)

Source: PubChem BioAssay (NCATS)
